PLK1 PBD block: PLK1 (human) polo-box domain binding inhibition; P53350; 2.8% of 360,000 active; Plk1 PBD binding of FITC phosphopeptide, fluorescence polarization; Potency, µM, most hits filed as inhibitors; further: series mostly up to about 57 µM; nearly all actives have a fitted effect of over 65% in size
Target sequence (P53350 whole entry, looked up, the tested form may be a part): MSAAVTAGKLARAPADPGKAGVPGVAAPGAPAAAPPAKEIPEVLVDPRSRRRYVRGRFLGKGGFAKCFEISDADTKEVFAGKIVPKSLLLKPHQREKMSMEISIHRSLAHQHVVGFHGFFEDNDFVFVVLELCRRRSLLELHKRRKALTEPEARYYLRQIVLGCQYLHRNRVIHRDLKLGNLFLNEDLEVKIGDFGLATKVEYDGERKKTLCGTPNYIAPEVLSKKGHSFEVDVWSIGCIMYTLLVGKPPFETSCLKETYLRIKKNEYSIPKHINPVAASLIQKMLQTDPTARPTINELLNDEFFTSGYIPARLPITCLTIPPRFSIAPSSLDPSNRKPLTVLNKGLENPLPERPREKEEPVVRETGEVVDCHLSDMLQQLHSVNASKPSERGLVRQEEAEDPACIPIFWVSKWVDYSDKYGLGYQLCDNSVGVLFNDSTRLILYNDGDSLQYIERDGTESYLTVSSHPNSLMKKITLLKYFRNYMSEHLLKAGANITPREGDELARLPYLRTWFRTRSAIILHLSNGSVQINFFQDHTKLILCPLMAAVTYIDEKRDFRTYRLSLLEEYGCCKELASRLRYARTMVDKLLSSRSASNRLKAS
PI5P4K alpha inh: inhibitors of human PI5P4K alpha; P48426; PI5P4Kalpha enzyme, ADP-Glo luminescence, 60 min; hits give low values; max response, %; 1.2% of 330,000 active; active means max response of -50% or lower; inconclusive means between -30% and -50%; inactive means -30% or higher; further: value at the top dose of about 77 µM
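Reactions run in 0.038 M HEPES pH 7.4, 0.28 mM EGTA, 0.1% CHAPS and 5% DMSO, with PI5P4Kalpha, substrate, compound and 5 microM ATP final, one hour at room temperature. Readout is ADP-Glo luminescence.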
JMJD2A Tudor: blocks the human JMJD2A Tudor domain; O75164; AlphaScreen JMJD2A-Tudor / H3K4me3 peptide binding; Potency, µM (doses to about 114 µM), actives largely listed as inhibitors; 4.4% of 390,000 active; further: nearly all actives have a fitted effect of over 50% in size
HP1b binding inh: HP1-beta chromodomain-methylated histone interaction inhibition | AlphaScreen HP1-beta / biotin-H3K9me3 peptide binding | Potency, µM (top dose mostly 114 µM), most hits filed as inhibitors | 0.56% of 390,000 active; further: nearly all actives have a fitted effect of over 70% in size
Target sequence (P83916 whole entry, looked up): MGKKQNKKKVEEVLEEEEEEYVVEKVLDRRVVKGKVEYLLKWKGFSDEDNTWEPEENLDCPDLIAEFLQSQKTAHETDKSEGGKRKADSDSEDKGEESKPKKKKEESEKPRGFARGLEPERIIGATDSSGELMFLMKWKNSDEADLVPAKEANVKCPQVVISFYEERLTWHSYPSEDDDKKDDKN
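AlphaScreen: HP1-beta (50 nM) preformed 30 min with biotin-H3(1-18)K9me3 peptide (50 nM) in PBS pH 7.4, 0.01% Tween-20. Compound added for 30 min at RT, then streptavidin donor/nickel chelate acceptor beads (10 ug/mL) for 30 min.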
BAZ2B block: inhibitors of human BAZ2B bromodomain | Q9UIF8 | AlphaScreen BAZ2B-H3K14Ac peptide displacement | Potency, µM (titrated, usually from 114 µM), usual class: inhibitors | 4.4% of 360,000 active | AID 504333; further: nearly all actives have a fitted effect of over 60% in size
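In this displacement format the biotinylated H3(5-23) peptide acetylated at Lys14 serves as ligand at 50 nM, with BAZ2B at 50 nM in PBS pH 7.4 containing 0.01% Tween-20. Donor and acceptor beads are 10 ug/mL final.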
G9a inh: G9a (human) methyltransferase inhibition; Q96KQ7; G9a H3K9 monomethylation, AlphaScreen, 2 h; Potency, µM (series often up to 102 µM), most hits filed as inhibitors; 8.8% of 350,000 active; AID 504332; further: nearly all actives have a fitted effect of over 75% in size
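Compounds were preincubated with 20 nM G9a for 15 min, after which biotinylated H3K9 peptide (500 nM) and SAM (20 uM) started a 2 h room-temperature reaction. Monomethylated product was quantified by antibody-based AlphaScreen chemiluminescence.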
Of the large screens only hits and unclear results are named; the others gave an inactive call; ! = not confirmed by another sample. In the library only some 12% were active in any assay of this set; here they are far more common. Unless noted, the call rests on the fitted dose curve; in most records, active means well fitted curve in the direction sought with a large enough effect; inconclusive means small, poorly fitted or top-dose-only effect, or another doubt; inactive means no such curve, though single readings can be large; an effect the other way counts as inactive or inconclusive.

NCCCC(=O)O	G9a inh 2.8µM
COc1cc(C2Nc3ccc4ncccc4c3C3=C2C(=O)CCC3)cc(OC)c1O (stereo not drawn)	G9a inh inconclusive
Cc1ccc(N2CC(NC(=O)c3cccs3)CC2=O)cc1 (stereo not drawn)	none (no result: PLK1 PBD block, PI5P4K alpha inh)
COc1cccc(N2CCN(C(=O)c3ccccc3SCC(=O)NCc3ccco3)CC2)c1	none
Cc1cc(C)nc(NS(=O)(=O)c2ccc(Br)s2)c1	G9a inh 50µM
CC(C)(Oc1ccc(Cl)cc1)C(=O)Nc1ccc(-c2nc3ncccc3o2)cc1	none (no result: PLK1 PBD block, PI5P4K alpha inh)
COc1ccc(-c2cc(C(F)(F)F)nc(SCCC(=O)Nc3cccc(O)c3)n2)cc1	none (no result: PLK1 PBD block, PI5P4K alpha inh)
O=C(NCCCn1ccnc1)/C(=C\c1cccs1)NC(=O)c1ccccc1	none
CCOc1ccc2nc(N3CCCC(C(=O)Nc4cc(Cl)c(OC)cc4OC)C3)sc2c1 (stereo not drawn)	none (no result: PLK1 PBD block, PI5P4K alpha inh)
FC(F)(F)c1ccccc1-c1ccc2ncnc(N3CCOCC3)c2c1	none (no result: PLK1 PBD block, PI5P4K alpha inh, JMJD2A Tudor, HP1b binding inh, BAZ2B block)
NS(=O)(=O)c1ccc(NC(=O)C2Cc3ccccc3N2C(=O)c2ccccc2)cc1 (stereo not drawn)	none (no result: PLK1 PBD block, PI5P4K alpha inh)
COc1ccc(NC(=O)c2oc3ccccc3c2NC(=O)COc2ccc(F)cc2)c(OC)c1	none (no result: PLK1 PBD block, PI5P4K alpha inh)
Cc1ccc(C(c2c(C)[nH][nH]c2=O)c2c(C)[nH][nH]c2=O)cc1	PLK1 PBD block 27µM
COc1ccc(/C=C2\CCCC(C(=O)C(F)(F)F)=C2O)cc1OC	BAZ2B block inconclusive, G9a inh 8.91µM (no result: PLK1 PBD block, PI5P4K alpha inh, JMJD2A Tudor, HP1b binding inh)
O=C(NOC(=O)c1ccccc1F)c1ccc(OC(F)F)cc1	none
Cc1ccc(OCCCC(=O)Nc2sc3c(c2C(N)=O)CCC(C)C3)cc1 (stereo not drawn)	none (no result: PLK1 PBD block, PI5P4K alpha inh)
COc1cccc(Cn2nnc(C(=O)Nc3cc(C)ccc3C)c2N)c1	none (no result: PLK1 PBD block, PI5P4K alpha inh)
COc1cc(-c2cc3nc(NC4CCCCC4)ccn3n2)cc(OC)c1OC	none (no result: JMJD2A Tudor, HP1b binding inh, BAZ2B block, G9a inh)
O=C(O)CNS(=O)(=O)c1c(Cl)cccc1Cl	JMJD2A Tudor 14µM
CN(C)c1ccc(/C=C(\NC(=O)c2ccccc2)C(=O)NCCCN2CCOCC2)cc1	none (no result: G9a inh)
CCCNC(=O)c1noc2c1CCc1cc(OC)ccc1-2	PLK1 PBD block 27µM
O=C(c1ccccc1)c1ccc(OCCO)cc1	none
CC(CC(=O)N1CCN(c2ccccc2)CC1)S(=O)(=O)c1ccc2c(c1)NC(=O)CO2 (stereo not drawn)	none (no result: G9a inh)
COc1ccccc1C(=O)n1nc(-c2ccco2)nc1SC	PLK1 PBD block 11µM, G9a inh inconclusive
O=C(CC12CC3CC(CC(C3)C1)C2)Nc1c(F)cccc1F	none
S=c1nc(C2COc3ccccc3O2)[nH][nH]1 (stereo not drawn)	PLK1 PBD block inconclusive, JMJD2A Tudor 1.8µM, BAZ2B block inconclusive, G9a inh 3.5µM
CCN1CCC[C@H]1CNC(=O)c1c(O)c(Cl)cc(Cl)c1OC	JMJD2A Tudor inconclusive, G9a inh 8.9µM!
O=C(/C=C/c1ccc(Br)cc1)c1ccco1	none
Cc1[nH][nH]c(=O)c1C(c1ccc(Br)cc1)c1c(C)[nH][nH]c1=O	PLK1 PBD block inconclusive
CCC1(c2ccccc2)NC(=O)N(CC(=O)Nc2ccccc2C(=O)NC2CC2)C1=O (stereo not drawn)	G9a inh 50.1µM
Cc1ccc(NC(=S)NNC(=O)c2ccc(N3CCOCC3)c([N+](=O)[O-])c2)cc1Cl	JMJD2A Tudor 25µM, HP1b binding inh inconclusive, BAZ2B block inconclusive, G9a inh 22µM
COC(=O)[C@@]12C[C@@H](CC(=O)NCc3ccc(C)o3)C(=O)N(Cc3ccc4c(c3)OCO4)C1=CCC(C)(C)C2	none (no result: JMJD2A Tudor, HP1b binding inh, BAZ2B block, G9a inh)
Cc1cccc(NC(=S)NNC(=O)Cc2ccccc2)c1	G9a inh 16µM
O=C(O)CC1C(=O)NCCN1CCCc1ccccc1 (stereo not drawn)	G9a inh 28µM
O=C(c1csnn1)N1CCC2(CC1)CCN(c1cccc(-c3ccccc3)c1)CC2	none (no result: PLK1 PBD block, PI5P4K alpha inh, JMJD2A Tudor, HP1b binding inh, BAZ2B block)
CSc1nnc(CNC(=O)C23CC4CC(CC(C4)C2)C3)n1Cc1ccccc1	PI5P4K alpha inh inconclusive
CC(=O)Nc1ccc(S(=O)(=O)Nc2ccc3c(c2)CCC3)cc1	G9a inh 45µM
COc1ccc(C(C)=O)cc1CC(=O)N(Cc1ccccc1)c1ccccc1	PLK1 PBD block 30µM, JMJD2A Tudor inconclusive
CN[C@H]1C[C@H]2c3[nH]c4ccccc4c3CCN2C(=O)[C@H]1[C@H](C)O	none (no result: JMJD2A Tudor, HP1b binding inh, BAZ2B block, G9a inh)
S=c1[nH]nc(Cc2cccc3ccccc23)n1-c1ccccc1	JMJD2A Tudor 79.4µM, G9a inh inconclusive
Cc1onc(-c2ccccc2Cl)c1C(=O)Nc1nnc(C2CCCCC2)s1	none (no result: PLK1 PBD block, PI5P4K alpha inh, BAZ2B block, G9a inh)
Cn1c(=O)[nH]c2c(c1=O)CCO2	none (no result: BAZ2B block, G9a inh)
CN(C)c1ccc(/C=C(\NC(=O)c2ccccc2)C(=O)NCCN2CCOCC2)cc1	G9a inh 71µM
O=c1[nH]c(CSc2ccccn2)nc2ccccc12	none
COc1ccc(-c2n(CC(=O)OC3CC(C)CCC3C(C)C)c3ccccc3[n+]2C)cc1 (stereo not drawn)	BAZ2B block inconclusive, G9a inh 1.12µM
O=C(/C=C/c1ccco1)NC(=S)Nc1ccc(N2CCCC2)cc1	JMJD2A Tudor inconclusive, HP1b binding inh 35µM, BAZ2B block 10µM, G9a inh inconclusive
S=C(c1ccc(-c2ccc(Br)cc2)o1)N1CCOCC1	PLK1 PBD block inconclusive, JMJD2A Tudor 35µM, HP1b binding inh 25µM, BAZ2B block 28µM, G9a inh 14µM
CC(C)(C)NC(=O)NC(=O)CSc1ncc(C(F)(F)F)cc1Cl	PLK1 PBD block 30µM, JMJD2A Tudor inconclusive (no result: PI5P4K alpha inh)
O=C(O)/C=C/C(=O)Nc1ccc(Cl)cc1C(=O)c1ccccc1	G9a inh 32µM
CCN1CCN(c2ccc(S(=O)(=O)N3CCCCC3)cc2NC(=O)c2ccc(C)o2)CC1	G9a inh 39.8µM
O=C(CCCCn1cnc2c(=S)nc[nH]c21)Nc1ccc(C(=O)O)cc1	PI5P4K alpha inh inconclusive, JMJD2A Tudor 1.4µM, HP1b binding inh 71µM (no result: BAZ2B block, G9a inh)
CCOC(=O)N1CCN(S(=O)(=O)N2CCCC(C(=O)NCCc3ccc(OC)c(OC)c3)C2)CC1 (stereo not drawn)	none
O=[N+]([O-])c1ccccc1NCc1c(O)ccc2ccccc12	JMJD2A Tudor 44.7µM, HP1b binding inh inconclusive, BAZ2B block 35.5µM, G9a inh inconclusive
COc1cccc(C(C(=O)NC2CCCC2)N2CCN(c3cc(C)ccc3C)CC2)c1OC (stereo not drawn)	none (no result: JMJD2A Tudor, HP1b binding inh, BAZ2B block, G9a inh)
O=C(CN1C(=O)NC2(CCc3ccccc32)C1=O)c1ccc(F)c(F)c1 (stereo not drawn)	none
COc1cc(NC(=O)CN2CCN(CC(=O)Nc3ccc(F)cc3)CC2)cc(OC)c1	none (no result: PLK1 PBD block, PI5P4K alpha inh)
COc1ccc(Cc2nnc(Nc3ccccc3)s2)cc1Br	none
CCCC(=O)Nc1cc(C(=O)NCc2ccccc2)ccc1S(=O)(=O)c1ccc(Cl)cc1	none (no result: PLK1 PBD block, PI5P4K alpha inh)
